Data: the supplement of paper PMC10338343
± gives the standard deviation.

Columns and labels:
[1] = test system: MILI (PIWIL2) piRISC loaded with piRNA #1 (26 nt); assay: pre-steady-state target cleavage rate (min^-1); guide: piRNA #1 5'p-UGAGGUAGUAGGUUGUAUAGUAUCCA; higher = faster piRNA-guided slicing of the target; conditions: auxiliary factor: 500 nM mouse GTSF1
Outline: (§1)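 The method was Cleave-'n-Seq, in which uncleaved targets from a transcribed, DNA-blocked target RNA library were sequenced after exposure to active affinity-purified piRISC carrying one synthetic guide, with or without GTSF1 partner protein. Reactions contained 0.1 nM library, 1 nM piRISC and, where present, 500 nM GTSF1 in HEPES–potassium acetate buffer at 33 °C for 0–8 or 0–960 min. Reads were normalised to depth and to weakly complementary targets, three trials were pooled, and k3 was capped at 0.0001 min^-1. The pre-steady-state cleavage rate came from a burst-and-steady-state fit.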

[2] = test system: EfPiwi piRISC loaded with piRNA #1 (26 nt); assay: pre-steady-state target cleavage rate (min^-1); auxiliary factor: 500 nM Ephydatia muelleri Gtsf1; guide: piRNA #1 5'p-UGAGGUAGUAGGUUGUAUAGUAUCCA; MIWI and MILI are mouse PIWI proteins and EfPiwi is from a freshwater sponge; tags in brackets are library labels; higher = faster piRNA-guided slicing of the target
Outline: as §1

| Sequence | pre-steady-state target cleavage rate [1] | pre-steady-state target cleavage rate [2] |
| --- | --- | --- |
| GGAGUGGAUACUAUACAUGGUACUACCUCA | 0.00713 ± 0.0016 | 0.00303 ± 0.0028 |
| GGAGAGGUUUCUAUACAACCUACUACCUCA | 0.14 ± 0.013 | 0.00427 ± 0.004 |
| GGAGUGCAAACUAUACAACCUACUACCUCA | 0.126 ± 0.012 | 0.00676 ± 0.0044 |
| GGAGACCAAACUUUACAACCUACUACCUCA | 0.137 ± 0.034 | 0.011 ± 0.0057 |
| GGAGUGGGUACUAUACAACCUACUACCUCA | 0.148 ± 0.01 | 0.00924 ± 0.0037 |
| GGAGACGAUGACUAUACAACCUACUACCUCA | 0.151 ± 0.02 | 0.11 ± 0.039 |
| GGAGAGGAUACUAUACAACCUACUACUCUCA | 0.123 ± 0.015 | 0.00775 ± 0.0031 |
| GGAGACCAUACUAUACAACCUACUACUCA | 0.204 ± 0.026 | 0.00387 ± 0.0024 |
| GGAGACCUAACUAUGCAACCUACUACCUCA | 0.12 ± 0.013 | 0.00447 ± 0.0039 |
| GGAGAGGAUACUAUUCAACCUACUACGUCA | 0.0602 ± 0.0084 | 0.00309 ± 0.0023 |
| GGAGACCUAUGAAUACAACCUACUACCUUA | 0.00551 ± 0.0022 | 0.00423 ± 0.0038 |
| GGAGUGGAUAGUAUACAACCAACUACCUCA | 0.0064 ± 0.0029 | 0.00306 ± 0.0018 |
| GGAGACCUUCACUAUACAACCUACUACCUCA | 0.107 ± 0.017 | 0.00775 ± 0.0054 |
| GGAGACCUAACUAUACAACCUAAUACCUCA | 0.0504 ± 0.013 | 0.00511 ± 0.0036 |
| GGAGACCAUACUAUACAACCUUCUACGUCA | 0.00397 ± 0.0034 | 0.00387 ± 0.0029 |
| GGAGACCAUACUAUACAAGCUACUACCUGA | 0.157 ± 0.019 | 0.00543 ± 0.0026 |
| GGAGACCAUACUAUACAACCUACUUCCACA | 0.0785 ± 0.018 | 0.0032 ± 0.0032 |
| GGAGUGGAUACUAUACAACCUACUACCUUA | 0.112 ± 0.011 | 0.276 ± 0.095 |
| GGAGUGGAUACUAUCCAACCUACUACCUCA | 0.197 ± 0.01 | 0.0097 ± 0.0041 |
| GGAGACGAUACUAUACAAGCUACUUCCUCA | 0.167 ± 0.016 | 0.00404 ± 0.0021 |
| GGAGAGGAUACUAUACAAGCUACUACCUCA | 0.143 ± 0.014 | 0.00667 ± 0.003 |
| GGAGACGAUACUAUACAACCUACAAGCUCA | 0.0171 ± 0.0086 | 0.00381 ± 0.0023 |
| GGAGACGAAUCUAUACAACCUACUACCUCA | 0.146 ± 0.015 | 0.0517 ± 0.018 |
| GGAGUGCAUACUAUACAACCUACAACCUCA | 0.0916 ± 0.01 | 0.00301 ± 0.0024 |
| GGAGACGAUACUAUAGAACCUACUACGUCA | 0.0644 ± 0.013 | 0.002 ± 0.0014 |
| GGAGACGAUAGUAUACAACCUAGUACCUCA | 0.0719 ± 0.011 | 0.00201 ± 0.0013 |
| GGAGACCUUACUAUACAACCUACUACCUGCA | 0.167 ± 0.019 | 0.00419 ± 0.0031 |
| GGAGAGGUUACUAUACAACGUACUACCUCA | 0.00751 ± 0.0028 | 0.00457 ± 0.0015 |

| Sequence | pre-steady-state target cleavage rate [1] | pre-steady-state target cleavage rate [2] |
| --- | --- | --- |
| GGAGACCUAUGAGUACAACCUACUACCUCA | 0.00674 ± 0.0022 | 0.00713 ± 0.004 |
| GGAGACGAUUCUAUACAACCUACUAGCUCA | 0.12 ± 0.013 | 0.00278 ± 0.0019 |
| GGAGACGAUACUAUACAACCUACUAGCUGA | 0.0101 ± 0.0055 | 0.00481 ± 0.0027 |
| GGAGACGAUACUAUAGAACCUUCUACCUCA | 0.00459 ± 0.0021 | 0.00285 ± 0.0016 |
| GGAGACCUUACUAUACAACCUAUUACCUCA | 0.226 ± 0.019 | 0.0052 ± 0.0025 |
| GGAGAGGAAACUAAACAACCUACUACCUCA | 0.229 ± 0.03 | 0.00466 ± 0.0036 |
| GGAGACGAUACUAUACAACCUACAUACCUCA | 0.153 ± 0.016 | 0.00413 ± 0.0021 |
| GGAGACCAUACUAUACAACCUACUACCGCA | 0.203 ± 0.025 | 0.00689 ± 0.0023 |
| GGAGACCUAUCUAUACAUCCUACUACCUGA | 0.0957 ± 0.022 | 0.00459 ± 0.0036 |
| GGAGACCUGACUAUACAACCUACUACCUCA | 0.125 ± 0.028 | 0.0243 ± 0.01 |
| GGAGACCAUACUAUACAACCUACUUACCUCA | 0.175 ± 0.017 | 0.00697 ± 0.0031 |
| GGAGACCUAACCAUACAACCUACUACCUCA | 0.12 ± 0.072 | 0.0143 ± 0.0069 |
| GGAGACGUUACUAUACAUCCUACUACCUCA | 0.293 ± 0.018 | 0.00676 ± 0.003 |
| GGAGACGAUUACUAUACAACCUACUACCUCA | 0.147 ± 0.0094 | 0.0159 ± 0.0066 |
| GGAGAGGAUACUAUACAACCUACUACGAGA | 0.00764 ± 0.0034 | 0.00374 ± 0.0018 |
| GGAGUGGAUACUUUACAAGCUACUACCUCA | 0.192 ± 0.013 | 0.00397 ± 0.0024 |
| GGAGACGAUACUAUACAACUUACUACCUCA | 0.0232 ± 0.0039 | 0.0183 ± 0.0077 |
| GGAGACGAUACUAUACAUCCUACUAGCUCA | 0.173 ± 0.027 | 0.00336 ± 0.0019 |
| GGAGACCAUACUAUACAACCUCACUACCUCA | 0.00609 ± 0.0028 | 0.0127 ± 0.0078 |
| GGAGACCAUAUCUAUACAACCUACUACCUCA | 0.138 ± 0.015 | 0.124 ± 0.051 |
| GGAGUGGAUACUAUACAACCUACUUACCUCA | 0.133 ± 0.011 | 0.00852 ± 0.0034 |
| GGAGACGAUACUAUACAACCUACUACUCA | 0.125 ± 0.019 | 0.00549 ± 0.0025 |
| GGAGAGGAUACUAUUCAACCUACUAGCUCA | 0.063 ± 0.014 | 0.00239 ± 0.0015 |
| GGAGACGAUACUAUUCAACCAACUACCUCA | 0.00612 ± 0.0026 | 0.00444 ± 0.002 |
| GGAGACCUUACUAUACAACCUACUAACCUCA | 0.178 ± 0.018 | 0.00393 ± 0.0038 |
| GGAGACCUAACUAUACAUCCUACUACCUCA | 0.239 ± 0.028 | 0.00745 ± 0.0028 |
| GGAGACCUAUGUAUACAACCUACUACCUUA | 0.0696 ± 0.0086 | 0.00547 ± 0.0039 |
